# Test results as given in PubChem BioAssay (NCI).
# The panel holds about 79,000 compounds, 15% with a hit somewhere; the sample as a whole holds those more often. Values without a mark were called inactive. The source made the active and inactive calls. No stated cut-off is given here; in the data, active means growth inhibition above about 70%; inactive means the rest.
# How the values were obtained:
# [1] = NCI Yeast Anticancer Drug Screen. Data for the rad50 strain (AID 155);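 further: 0% = growth of vehicle-only cultures of the same strain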; conditions: S. cerevisiae rad50 strain growth inhibition, active compounds read high
# Procedure, shortened: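 Yeast carrying a defined DNA repair defect were exposed to test compounds, and growth was compared with vehicle-treated controls to give percent inhibition.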
# [2] = NCI Yeast Anticancer Drug Screen. Data for the mec2-1 strain (AID 157); conditions: S. cerevisiae mec2-1 strain, active compounds read high
# Procedure, shortened: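 Mutant yeast (mec2-1) grown with compound; growth inhibition relative to vehicle control reported.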
# [3] = NCI Yeast Anticancer Drug Screen. Data for the sgs1 mgt1 strain (AID 161);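 further: 0% = growth of cultures given vehicle only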; conditions: S. cerevisiae sgs1 mgt1 strain, active compounds read high
# Procedure, shortened: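 This yeast growth screen uses a strain with defined DNA-repair lesions; compound-treated growth is compared with vehicle-treated growth.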
# [4] = NCI Yeast Anticancer Drug Screen. Data for the cln2 rad14 strain (AID 165);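 further: 0% = growth equal to vehicle treated cultures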; conditions: S. cerevisiae cln2 rad14 strain, active compounds read high
# Procedure, shortened: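 Readout is yeast growth inhibition versus vehicle-treated controls, using a strain with cln2 and rad14 alterations exposed to compound.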
# [5] = NCI Yeast Anticancer Drug Screen. Data for the bub3 strain (AID 167); conditions: S. cerevisiae bub3 mutant strain, active compounds read high
# Procedure, shortened: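 Compounds were applied to a genetically altered yeast strain carrying a cell-cycle control defect. Growth inhibition was scored against vehicle-treated controls.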
# [6] = NCI Yeast Anticancer Drug Screen. Data for the mlh1 rad18 strain (AID 175); conditions: S. cerevisiae mlh1 rad18 strain growth inhibition, active compounds read high
# Procedure, shortened: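 Genetically defined yeast (DNA repair-deficient) exposed to compounds; growth inhibition determined relative to vehicle.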
# [7] = at 5.0 µM (retest, dose inferred, filed as 0.5)
# [8] = at 50.0 µM (retest, dose inferred, filed as 5.0)
SMILES,"growth inhibition [1, 7]","growth inhibition [1, 8]",growth inhibition ([1]; at 50.0 µM),"growth inhibition [2, 7] [%]","growth inhibition [2, 8]",growth inhibition ([2]; at 50.0 µM),"growth inhibition [3, 7] [%]","growth inhibition [3, 8]",growth inhibition ([3]; at 50.0 µM),"growth inhibition [4, 7] [%]","growth inhibition [4, 8]",growth inhibition ([4]; at 50.0 µM),"growth inhibition [5, 7] [%]","growth inhibition [5, 8]",growth inhibition ([5]; at 50.0 µM),"growth inhibition [6, 7]","growth inhibition [6, 8]",growth inhibition ([6]; at 50.0 µM)
c1ccc2c(c1)CC1c3[nH]c4ccccc4c3CCN21 (centres undefined),-6%,-5%,88.3% (active),9,6%,76.9% (active),-8,-10%,82.8% (active),22,31%,88.2% (active),6,23%,77.7% (active),7%,3%,74% (active)
Cc1ccc(S(=O)(=O)Nc2ccccc2SSc2ccccc2NS(=O)(=O)c2ccc(C)cc2)cc1,46%,69%,57.5%,38,81% (active),63.8%,59,76% (active),60.6%,44,82% (active),68.9%,53,74% (active),60.4%,63%,77% (active),60.5%
O/N=C(/Cc1ccccc1)c1ccc2c(c1)OCO2,-4%,6%,-9.8%,-14,-11%,4.9%,-18,3%,-2.4%,-6,17%,8.6%,6,29%,15.1%,-19%,10%,2.95%
CN(C)C1C[C@@H](O[Si](C)(C)C(C)(C)C)C=C1S(=O)(=O)c1ccccc1 (some centres undefined),-16%,100% (active),44.8%,-4,100% (active),47.8%,-18,100% (active),36.4%,-14,99% (active),33.5%,-14,100% (active),7.75%,4%,100% (active),58%
O/N=C1/CCCC/C1=C\c1ccc(Cl)c(Cl)c1,5%,99% (active),98.8% (active),1,99% (active),99.3% (active),28,100% (active),99.2% (active),-6,99% (active),99.2% (active),-3,99% (active),99.3% (active),11%,96% (active),99.1% (active)
Oc1ccc(O)c(C2CCCCC2)c1,30%,94% (active),96.7% (active),62,99% (active),89.7% (active),46,99% (active),78.2% (active),46,94% (active),50.4%,51,99% (active),89% (active),83% (active),99% (active),94.8% (active)
OCC1CCCCCCCCCCC1,-2%,90% (active),98.2% (active),0,66%,75.2% (active),1,22%,94.3% (active),1,30%,92.3% (active),10,58%,94.7% (active),-1%,51%,89.2% (active)
S=c1sc2ccccc2n1C=Nc1ccccc1,-2%,83% (active),98.9% (active),-5,97% (active),98.8% (active),-1,96% (active),98.7% (active),-8,81% (active),96.2% (active),-1,96% (active),99.1% (active),-2%,79% (active),98.3% (active)
FC(F)(F)c1cccc(COCCN2CCN(Cc3cccc(C(F)(F)F)c3)CC2)c1,36%,98% (active),97.7% (active),26,98% (active),99.1% (active),46,99% (active),99.1% (active),33,99% (active),96.5% (active),29,98% (active),98.2% (active),21%,98% (active),99% (active)
CCOC(=O)c1ccc(-c2cccs2)n1C,-14%,6%,65.9%,-1,-6%,43.8%,-12,-3%,61.9%,28,0%,23.4%,-12,1%,67.8%,-9%,-1%,43.2%
COc1ccc2c(c1)n([O-])c1cc(C#N)ccc1[n+]2=O,94% (active),97% (active),96.1% (active),50,97% (active),45.6%,41,80% (active),35.9%,17,59%,-11.7%,33,87% (active),44.9%,73% (active),96% (active),28.6%
O=C1OC(c2cccc(Cl)c2)Sc2ccccc21 (centres undefined),2%,86% (active),51.7%,0,60%,19.4%,-12,56%,36.2%,-7,47%,-16.7%,26,94% (active),83.2% (active),0%,78% (active),37.6%
C=C(Br)COc1ccc2c(C)cc(=O)oc2c1,38%,39%,67.5%,35,32%,25.7%,42,47%,75.2% (active),38,32%,36%,45,43%,68.8%,49%,51%,49.8%
CCc1nc2c(O)ccc(O)c2nc1C,-137%,33%,72.3% (active),-43,-11%,62.9%,-50,37%,65%,-55,-10%,59.4%,-63,17%,84.2% (active),-107%,2%,90.3% (active)
CCOP(=O)(CCC(=O)[C@@]1(O)CC[C@H]2[C@@H]3CCC4=CC(=O)CC[C@]4(C)[C@H]3CC[C@@]21C)OCC,0%,2%,33.9%,1,5%,5.55%,3,16%,72.8% (active),-1,2%,59.4%,-2,-3%,29.8%,-4%,7%,39.1%
COc1ccc(/C=C/c2ccnc3ccccc23)cc1OC,17%,96% (active),86.4% (active),2,97% (active),90.9% (active),9,98% (active),87.9% (active),6,89% (active),83.7% (active),-8,98% (active),82.5% (active),11%,96% (active),84.9% (active)
CCO/C=C1N=C(/C=C/c2ccc(Cl)cc2)OC/1=O,5%,31%,28.4%,7,13%,32.8%,14,19%,47%,8,43%,-38.7%,14,29%,22.6%,1%,25%,40.8%
NC(CCCCCC(N)C(=O)O)C(=O)O (centres undefined),-165%,-146%,15.1%,-50,-54%,9.1%,-66,-66%,14.9%,-60,-83%,76.8% (active),-67,-71%,18.8%,-241%,-121%,3.05%
